This is a sample that favours compounds with a hit; in the whole collection about 3.9% have one here.
BoNT-F LC inh: blocks Botulinum neurotoxin F light chain protease; Multiplex microsphere protease cleavage assay, flow cytometry; inhibition, % at 10 µM; actives 0.22% (n = 360,000); AID 588497; in the data active means inhibition above about 35%, passing the limit was not always enough; inconclusive means no clear call, values can overlap the other calls; further: plate controls were buffer without enzyme for full effect and enzyme alone for no effect
CCHF vOTU inh-1: CCHFV vOTU protease inhibition | Pep-AMC fluorescence | inhibition, % at 11.5 µM | actives 0.55% (n = 370,000) | AID 651958; further: 0% = vehicle wells with enzyme and 100% = no enzyme wells
Anthrax LF inh2: anthrax lethal factor protease inhibition; P15917; multiplex microsphere protease cleavage assay, LF; inhibition, % at 10 µM; actives 0.12% (n = 360,000); in the data active means inhibition above about 30%; inconclusive means no clear call, values can overlap the other calls; further: plate controls were buffer without enzyme for full effect and enzyme alone for no effect
BoNT A protease: blocks Botulinum neurotoxin A light chain protease. actives 0.17% (n = 360,000). inhibition, % at 10 µM. multiplex microsphere protease substrate cleavage, flow cytometry. AID 588499; in the data active means inhibition above about 30%; inconclusive means no clear call, values can overlap the other calls; further: plate controls were buffer without enzyme for full effect and enzyme alone for no effect
SARS 3CLpro inh: SARS-CoV 3CLpro protease inhibition. P0C6X7. recombinant SARS-CoV 3CLpro, quenched FRET peptide cleavage. inhibition, % at 6 µM. actives 0.14% (n = 290,000). AID 1706; in the data active means inhibition above about 12%
Bead autofluor: flagged as autofluorescent in microsphere protease counterscreen. fluorescence intensity (no concentration beside the values). compound autofluorescence counterscreen, microsphere flow cytometry; stronger effect = higher value. AID 624483. actives 3.1% (n = 360,000); in the data active means fluorescence intensity above about 16000; inconclusive means no clear call, values can overlap the other calls
CCHF vOTU inh-2: confirmation of CCHF virus vOTU protease inhibitors. shares compounds with CCHF vOTU inh-1. Recombinant CCHFV vOTU, Pep-AMC fluorescence. inhibition, % at 11.5 µM. actives 17% (n = 1,900). AID 686976
* = called active by the depositor; ? = inconclusive; nt = no result shown. Unless noted, no stated cut-off is given here; in the data, active means inhibition above about 30%; inactive means the rest.

SMILES | BoNT-F LC inh | CCHF vOTU inh-1 | Anthrax LF inh2 | BoNT A protease | SARS 3CLpro inh | Bead autofluor | CCHF vOTU inh-2
O=C(CC(=O)c1ccccc1)c1ccccc1 | -4 | -6 | 0 | 0 | nt | 3354 | nt
O=C1C=C(Nc2cccc3cccnc23)c2ccccc2C1=O | -10 | 38* | 3 | 4 | 1 | 3819 | 29
COc1ccccc1N1CCN(c2ccc(S(=O)(=O)N3CCN(C)CC3)cn2)CC1 | 0 | 33* | -2 | 0 | nt | 3067 | -12
C/C(C=NNC(=O)CSc1nc2ccccc2n1Cc1ccccc1Cl)=C\c1ccccc1 | nt | 7 | nt | nt | nt | nt | nt
CC(C)[C@H](N)C(=O)N1CCC[C@@H]1C(=O)N1CCC2CCN(S(=O)(=O)c3ccccc3)CC21 (some centres undefined) | nt | -1 | nt | nt | nt | nt | nt
COc1ccc(N(/N=C2\Sc3ccccc3C2=O)C(C)=O)cc1 | -2 | 1 | 0 | 0 | -5 | 2045 | nt
O=C(Nc1nc(-c2ccccc2)c(C(=O)c2ccccc2)s1)c1ccc(S(=O)(=O)N2CCCC2)cc1 | -10 | 3 | -4 | 0 | 3 | 2627 | nt
CCCCc1c(-c2ccccc2OC)ncn1CCc1ccccc1Cl | 3 | 31* | 10 | 0 | nt | 4102 | 9
CCN1CCN(c2oc(-c3ccccc3C)nc2S(=O)(=O)c2ccccc2)CC1 | 5 | 35* | -8 | 1 | nt | ? | 4
CC1=NN(c2ccc(F)cc2)C(=O)C1C(c1cccc(O)c1)c1c(C)[nH]n(-c2ccc(F)cc2)c1=O (centres undefined) | 3 | 66* | -3 | 0 | 4 | 2827 | -16
CN(Cc1ccco1)C(=O)[C@@H](Cc1ccccc1)NC(=O)[C@H]1O[C@@H](n2ccc(=O)[nH]c2=O)[C@H](O)[C@@H]1O | nt | -3 | nt | nt | nt | nt | nt
CCC(CNc1cc(OC)cc2cccnc12)NC1CCCCC1 (centres undefined) | ? | 110* | -39 | -3 | 5 | 2533 | 102*
CC(C)C(=O)Nc1ccc(-c2nnc(-c3ccccc3)o2)cc1 | -15 | -3 | -21 | 2 | -2 | 2842 | nt
O=C(c1cccs1)N1C[C@@H](O)[C@H](n2cc(C3CC3)nn2)C[C@@H]1c1ccccc1 | 3 | 2 | -2 | 0 | nt | 3400 | nt
Clc1ccc(-c2cc(-c3nnc4n3CCCCC4)c3ccccc3n2)cc1 | 1 | 2 | -2 | 0 | 3 | 2062 | nt
CCCCN1C(=O)C(O)=C(C(C)=O)C1c1ccccc1 (centres undefined) | -10 | nt | 1 | 0 | 0 | 4654 | nt
COC(=O)[C@]12C[C@H](CC(=O)N3CCOCC3)C(=O)N(CCC3=CCCCC3)C1=C[C@H](C(C)(C)C)O[C@@H]2C | nt | 30* | nt | nt | nt | nt | -8
COc1ccc(NC(=O)Cn2nc(C(F)(F)F)c3c2CCCC3)c(OC)c1 | -4 | 30* | 0 | ? | 0 | 21156* | -21
O=C(N/N=C1\C/C(=N\NC(=O)c2ccncc2)c2ccccc21)c1ccncc1 | -6 | 93* | -12 | 1 | -2 | 4193 | 83*
CC(=O)c1cccc(NC(=O)NCCc2c[nH]c3ccccc23)c1 | ? | -2 | -3 | 1 | 7 | 3867 | nt
CCN(CCC(=O)Nc1cc(OC)ccc1OC)Cc1ccccc1 | nt | 4 | nt | nt | nt | nt | nt
COc1cc(CCc2ccccc2)c(C(=O)O)c(O)c1C/C=C(/C)CCC=C(C)C | -1 | 36* | 0 | 0 | nt | 2906 | 47*
C=C(C)CSc1nc2c(cc1C#N)CCC2 | 3 | -1 | 4 | 0 | -5 | 4166 | nt
COc1ccc(CSc2nnc(SCc3ccccc3)s2)cc1 | nt | 11 | nt | nt | nt | nt | nt
COc1cccc(-c2nnc3n2N=C(c2ccc(Cl)cc2)CS3)c1 | nt | 2 | nt | nt | nt | nt | nt
SMILES | BoNT-F LC inh | CCHF vOTU inh-1 | Anthrax LF inh2 | BoNT A protease | SARS 3CLpro inh | Bead autofluor | CCHF vOTU inh-2
COc1ccccc1N(C)S(=O)(=O)c1ccc(C(=O)NNC(=O)c2ccccc2O)cc1 | 0 | 30* | -3 | -3 | nt | 5987 | -11
CC(C)CNC(=O)OCc1cn(Cc2ccccc2Cl)nn1 | nt | 6 | nt | nt | nt | nt | nt
CC(=O)c1cc(-c2ccc(S(C)(=O)=O)cc2)c(=O)n2c1CCC2 | nt | -33 | nt | nt | nt | nt | nt
O=S(=O)(Nc1ccc(O)c2ccccc12)c1ccc(F)cc1 | -9 | 81* | -4 | -1 | nt | 5204 | 5
COc1ccc(-n2c3nc4ccccc4nc3c3c(=N)oc(C)nc32)cc1 | -27 | 69* | -13 | -2 | 1 | 8730 | 36*
Cc1ccc2nc(-c3ccc(NC(=O)CSc4nnc(-c5cc(C)[nH]n5)n4N)cc3)sc2c1 | nt | -98 | nt | nt | nt | nt | nt
COc1ccc(S[C@]2(C(=O)N3CCCC3)CC(=O)N(C(=O)/C=C/c3ccccc3)[C@@H]2c2ccc(OC)cc2)cc1 | nt | -3 | nt | nt | nt | nt | nt
CC1=C2NC(N)=[N+](CC3CC3)C(Cc3ccccc3)[C@@H]2n2c(=O)n(-c3ccccc3)c(=O)n2C1 (some centres undefined) | nt | -6 | nt | nt | nt | nt | nt
O=C(NCCc1ccccc1)OCc1cn(Cc2cccc(F)c2F)nn1 | nt | -2 | nt | nt | nt | nt | nt
COc1ccccc1C(=O)NC1CCCCN(Cc2cccc(F)c2)C1=O (centres undefined) | nt | 5 | nt | nt | nt | nt | nt
O=C(NCc1ccc(Cl)cc1)C1CCCN(c2ncccn2)C1 (centres undefined) | nt | -3 | nt | nt | nt | nt | nt
CC(C)(C)NC(=O)CN(Cc1cccs1)C(=O)CNS(=O)(=O)c1ccc(F)cc1 | -4 | 5 | 0 | 0 | 5 | 3144 | nt
Cc1ccc(NC(=O)c2ccc(CS(=O)(=O)Cc3ccccc3C)o2)c(C)c1 | nt | -3 | nt | nt | nt | nt | nt
C/C(=N\NC(=O)c1ccccc1-n1cccc1)c1ccccn1 | 0 | 37* | 2 | 0 | nt | 3720 | -13
COC(=O)[C@]12C[C@H](CC(=O)NCCC(C)C)C(=O)N(Cc3ccc4c(c3)OCO4)C1=C[C@H](C(C)C)O[C@@H]2C1CC1 | nt | 21 | nt | nt | nt | nt | nt
CCc1cc[n+](C2=C([O-])c3ccccc3C(=O)/C2=N\S(=O)(=O)c2cccs2)cc1 | -19 | 105* | 4 | 5 | 2 | 2581 | 103*
O=C1C(Cl)=C(NC2CCCCC2)C(=O)N1Cc1ccccc1 | -1 | -3 | -9 | -1 | 3 | 4593 | nt
CCc1cccc2c1NC1(CCCC1)CC2C (centres undefined) | ? | 1 | ? | ? | -2 | 3556 | nt
CCOC(=O)C1CCCN(C(=O)c2cccc(S(=O)(=O)N(Cc3ccccc3)c3ccccc3OC)c2)C1 (centres undefined) | 5 | 36* | 4 | 3 | nt | 5577 | -12
NC(=O)c1ncn([C@@H]2O[C@H](C(=O)N[C@H](Cc3c[nH]c4ccccc34)C(=O)N3CCN(C(=O)N4CCOCC4)CC3)[C@@H](O)[C@H]2O)n1 | nt | -2 | nt | nt | nt | nt | nt
Oc1ccc(NCc2cccc(OCc3ccc(F)cc3)c2)cc1 | -16 | 89* | -8 | -1 | -3 | 4476 | 16
O=C(O)COc1ccccc1/C=N/Nc1ccc(S(=O)(=O)Nc2ccc(Cl)cc2)cc1[N+](=O)[O-] | 0 | 37* | 0 | -1 | 9 | 3970 | 17

Bioassay records: PubChem BioAssay, several laboratories
